# High-throughput results deposited in PubChem BioAssay by National Center for Advancing Translational Sciences (NCATS).
# This is a sample that favours compounds with a hit; in the whole collection about 9.2% have one here.
# ELG1 genotoxic = qHTS screen for small molecules that induce genotoxicity in human embryonic kidney (HEK293T) cells expressing luciferase-tagged ELG1; HEK293T ELG1-luciferase reporter, luminescence, 16 h; AID 504466, 2011; Potency, µM (series often up to 46 µM), for inactives: at the top dose activity change, positive = activation, usual class: activators; actives 1.3% (n = 330,000); further: % of control where 0% means no effect; nearly all actives have a fitted effect of over 60% in size
#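 HEK293T cells expressing luciferase-tagged ELG1 were exposed to compound or DMSO vehicle for 16 hr at 37 °C and 5% CO2. Luciferase activity was then measured with ONE-Glo after 30 min at room temperature.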
# Rab9 promoter act = qHTS Assay for Rab9 Promoter Activators. Huh7 Rab9 promoter-luciferase reporter, luminescence, 24 h. Potency, µM (top dose mostly 9.22 µM), inactives show at the top dose activation, negative = inhibition, actives largely listed as activators. actives 2.8% (n = 320,000); further: % of control where 0% means no effect; nearly all actives have a fitted effect of over 60% in size
#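 Steps: seed 1500 Huh7 Rab9-luc cells per well, rest 2 h at 37 °C; add compound in DMSO; incubate 24 h; add luciferase reagent, 10 min ambient; read luminescence.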
# SMN2 splice up = qHTS Assay for Enhancers of SMN2 Splice Variant Expression | HEK293 SMN2-luciferase splicing reporter, luminescence, 30-36 h | Potency, µM (doses to about 46.1 µM), for inactives: at the highest dose activity change, positive = activation, hits mostly activators | actives 2.8% (n = 210,000) | AID 1458, 2008; further: % of control where 0% means no effect; nearly all actives have a fitted effect of over 55% in size
#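 HEK293 cells carry an SMN2 […]–luciferase reporter in which exon 7 inclusion puts luciferase in frame. Cells were plated 10-12 h before compound addition, then incubated 30-36 h at 37C. ONE-Glo luminescence was read; sodium butyrate at 4.5 mM final served as control.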
# ELG1 repair inh = qHTS screen for small molecules that inhibit ELG1-dependent DNA repair in human embryonic kidney (HEK293T) cells expressing luciferase-tagged ELG1; Potency, µM (series often up to 46.1 µM), inactives show top-dose activity change, negative = inhibition, hits mostly inhibitors; AID 504467, 2011; actives 2.3% (n = 330,000); HEK293T ELG1-luciferase reporter, luminescence, 16 h; DNA damage induced by 5-fluorouridine; further: on the % scale 0 is the no-effect control and ±100 the full control effect; nearly all actives have a fitted effect of over 55% in size
#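 HEK293T cells expressing luciferase-tagged ELG1 (2,000/well) received 5-Fluorouridine plus compound or DMSO for 16 hr at 37 °C. Luciferase was read by ONE-Glo luminescence after 30 min at room temperature.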
# FLuc counter = qHTS profiling assay for firefly luciferase inhibitor/activator using purifed enzyme and Km concentrations of substrates (counterscreen for miR-21 project); Luciferin 4-monooxygenase (Photinus pyralis), P08659; purified FLuc, Km substrates, luminescence inhibition; Potency, µM (doses to about 57.5 µM), inactives show at the highest dose activity change, negative = inhibition, actives largely listed as inhibitors; actives 6.9% (n = 360,000); AID 588342, 2011;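 further: plate controls were vehicle for no effect and reference inhibitor for full effect; nearly all actives have a fitted effect of over 55% in size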
# Target sequence (P08659 whole entry, looked up): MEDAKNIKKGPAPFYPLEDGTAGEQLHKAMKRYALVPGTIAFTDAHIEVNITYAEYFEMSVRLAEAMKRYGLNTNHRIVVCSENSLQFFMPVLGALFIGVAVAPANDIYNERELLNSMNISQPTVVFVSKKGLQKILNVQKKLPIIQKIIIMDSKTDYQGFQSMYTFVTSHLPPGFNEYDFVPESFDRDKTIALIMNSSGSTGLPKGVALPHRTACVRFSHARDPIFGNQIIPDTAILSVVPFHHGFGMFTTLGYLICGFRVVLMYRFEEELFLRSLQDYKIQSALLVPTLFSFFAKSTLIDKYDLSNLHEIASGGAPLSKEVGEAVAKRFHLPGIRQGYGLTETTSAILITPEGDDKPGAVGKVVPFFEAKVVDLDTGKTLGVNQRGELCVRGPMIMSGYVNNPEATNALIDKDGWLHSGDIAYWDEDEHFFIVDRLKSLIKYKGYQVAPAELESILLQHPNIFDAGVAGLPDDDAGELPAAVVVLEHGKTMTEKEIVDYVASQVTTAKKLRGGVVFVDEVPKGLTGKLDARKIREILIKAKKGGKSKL
#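 Purified P. pyralis luciferase (10nM final) with 10uM D-luciferin and 10uM ATP (Km levels) in 50mM Tris acetate pH 7.5, 10mM Mg acetate, 0.01% Tween-20, 0.05% BSA; qHTS 6-point titration, ~60 µM downward; luminescence read.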
# NPC1 prom act = qHTS Assay for NPC1 Promoter Activators. Huh7 NPC1 promoter luciferase reporter, 24 h. Potency, µM (top dose mostly 9.22 µM), for inactives: at the top dose activation, actives largely listed as activators. AID 485313, 2010. actives 2.4% (n = 320,000); further: % of control where 0% means no effect; nearly all actives have a fitted effect of over 60% in size
#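 Stably transfected Huh7 (NPC1 promoter→luciferase), 1500 cells/well in Opti-MEM + 10% FBS, 2 h settle, then compound 24 h at 37 °C. Luminescence after 10 min with Amplite reagent.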
# Starred values were filed as active, the others as inactive; ? = inconclusive; / = no result shown; [ ] = dose if it differs, or a comment. The call rests on the fitted dose curve; in most records, active means well fitted curve in the direction sought with a large enough effect; inconclusive means small, poorly fitted or top-dose-only effect, or another doubt; inactive means no such curve, though single readings can be large; an effect the other way counts as inactive or inconclusive. Potency means the concentration at half of the fitted maximal effect.
SMILES,ELG1 genotoxic,Rab9 promoter act,SMN2 splice up,ELG1 repair inh,FLuc counter,NPC1 prom act
CN1CCN(S(=O)(=O)c2ccc(Br)c3ccccc23)CC1,1.5%,-1.3%,/,-1.0%,2.7%,-1.6%
Cc1ccc2[nH]c(CNC(=O)c3ccccc3F)cc2c1,?,?,/,?,-16.2%,?
CN(C)c1ccc(C(=N)c2ccc(N(C)C)cc2)cc1,/,/,13.0%,/,/,/
Cc1ccccc1-c1nnc(SCc2ccc(F)cc2)o1,?,24.4%,-9.1%,?,15.1µM*,?
Cn1cnc([N+](=O)[O-])c1Sc1ncnc2nc[nH]c12,0.0%,-9.4%[46.1 µM],-40.6%,0.206µM*,-0.8%,-3.1%[46.1 µM]
O=C(OCC(=O)N1CCN(C(=O)COC(=O)c2ccc(O)cc2O)CC1)c1ccc(O)cc1O,4.4%,-0.4%,/,-8.1%,-0.5%,-1.9%
CSc1ccccc1NC(=O)c1c(Br)cnn1C,2.0%,17.7%,-14.7%,-7.8%,2.0%,-0.4%
Cc1onc(-c2ccccc2)c1C(=O)OCC(=O)Nc1cccc(Cl)c1,-9.0%,-1.6%,/,13µM*,0.6%,0.5%
O=C(Cn1c(=O)cnc2ccccc21)Nc1cccc(S(=O)(=O)N2CCOCC2)c1,0.9%,-0.8%,/,-5.2%,2.8%,0.5%
Cc1ccccc1C(=O)N1CCc2c([nH]c3ccccc23)C1C(F)(F)F (stereo not given),-1.7%,-1.4%,/,13µM*,0.5%,-3.0%
O=C(O)c1ccccc1Nc1ccc(OC(F)F)cc1,7.6%,16.8%,15.7%,?,21.3µM*,12.1%
CCOc1ccccc1OCC(=O)Nc1cccc(S(=O)(=O)NC2=NCCCCC2)c1,-3.9%,-4.1%,/,?,-0.6%,1.5%
COc1ccc(C(=O)Nc2cc(OC)ccc2OC)cc1,3.0%,17.2%,-1.6%,?,23.9µM*,-1.8%
COc1cc(NC(=O)CCn2c(-c3ccccc3)cc(C(C)=O)c2C)cc(OC)c1,/,/,/,/,-1.9%,/
Cc1ccccc1NC(=O)Nc1ccccn1,12.7%,?,/,?,-10.6%,?
Cc1nc(SCC(=O)Nc2ccc(S(=O)(=O)N3CCOCC3)cc2)c2c(C)c(C)sc2n1,-5.7%,/,/,16.4µM*,/,/
COc1cccc(Nc2ccc(Nc3cccc(OC)c3)nn2)c1,-1.0%,-7.2%,4.1%,-18.6%,19µM*,-1.8%
CCN1CCc2c(OCc3ccc(C(=O)OC)o3)cccc2C1=O,-4.6%,4.8%,-3.2%,-13.3%,-4.2%,-2.5%
CSc1ccc(C2c3[nH]c4ccccc4c3CCN2C(=O)c2cc(C)n(C)n2)cc1 (stereo not given),?,?,?,?,16.9µM*,9.0%
Cc1cccc(-c2noc(-c3ccccc3OCC(=O)Nc3ccccc3[N+](=O)[O-])n2)c1,/,/,/,/,-10.4%,/
COc1ccc(N(Cc2nnc3n2CCCCC3)C(=O)Nc2cccc(C)c2)cc1Cl,/,/,/,/,1.2%,/
O=C(O)CCCC(=O)Nc1cccc(-c2nc3ccccc3[nH]2)c1,-0.5%,1.2%,-3.0%,0.1%,12µM*,-1.7%
COC(=O)c1ccc(CO/N=C/c2ccc(OC)cc2OC)cc1,-0.1%,-7.1%[1.84 µM],/,-4.2%,-8.7%,-5.7%
CC(=O)CSc1ccc(-c2nc3ccccc3[nH]2)cn1,?,0.708µM*,/,?,4.26µM*,0.562µM*
Cc1c(C(=O)NC(C)c2ccncc2)oc2ccccc12 (stereo not given),-0.6%,0.3%,-21.2%,10.4%,-0.5%,-1.1%
COc1cccc(OCc2nc3ccccc3n2Cc2ccccc2C)c1,/,/,-26.7%,/,?,/
Cc1ccc(S(=O)(=O)N2CCC(C(=O)OC(C)C(=O)NC3CCCCC3C)CC2)cc1 (stereo not given),-1.9%,-2.8%,/,8.4%,-0.7%,-1.0%
Cc1cccc(-c2nc(C#N)c(NCc3ccco3)o2)c1,?,?,/,?,10.7µM*,?
Fc1ccc(CSc2nnc(-c3ccncc3)o2)cc1,-21.3%,2.1%,-30.2%,?,-2.2%,13.6%
